The nature of experiment [1]: binders of probe aFSTL3 on microarray, primary screen, stem cell growth factor project, biochemical, small-molecule microarray, fluorescence 635/667 (AID 1064).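 Note: measures binding of the biotinylated anti-FSTL3 antibody to printed compounds.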 Particulars: higher = more signal.
The nature of experiment [2]: binders from COS7 lysate, DM2A8 probe, primary screen, torsin A project, cell lysate, small-molecule microarray, fluorescence 635/667 (AID 1065). To be noted: higher = more signal, COS7 lysate expressing mutant human TOR1A.
Experiment [3] in a line: binders of probe aFGF2 on microarray, primary screen, stem cell growth factor project, biochemical, small-molecule microarray, fluorescence 635/667 (AID 1067).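 Note: measures binding of biotinylated aFGF2 protein to printed compounds on slides; z-score merges feature fluorescence and signal-to-noise across triplicate slides.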 Particulars: higher = more signal.
The nature of experiment [4]: binders of probe aFGF10 on microarray, primary screen, stem cell growth factor project, biochemical, small-molecule microarray, fluorescence 635/667 (AID 1071).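 Note: score merges 667 nm spot intensity and signal to noise from triplicate slides.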 To be noted: higher = more signal.
Experiment [5] has as its target Neurogenic locus notch homolog protein 2 (Homo sapiens) (UniProt Q04721). Briefly: Notch2 binders on small-molecule microarrays, primary screen, biochemical, small-molecule microarray, 635 nm fluorescence, stem cell growth factors (AID 1073). To be noted: Notch2 binding, higher = more signal.
Experiment [6] addresses Pro-neuregulin-1, membrane-bound isoform (Homo sapiens) (UniProt Q02297). Briefly: NRG1 binders on small-molecule microarrays, primary screen, psychiatric disease protein project, biochemical, small-molecule microarray, fluorescence 635/667 (AID 1075).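 Note: score combines 667 nm spot fluorescence with signal to noise.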 Particulars: NRG1 binding, 635 nm fluorescence, higher = more signal.
For experiment [7], the system named is Neuregulin-1 EGF-like domain. Briefly: binders of neuregulin-1 EGF-like domain, primary screen, biochemical, small-molecule microarray, 635 nm fluorescence (AID 1081).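 Note: binding of the protein to compounds printed on small-molecule microarray slides.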 To be noted: small-molecule microarray binding, higher = more signal.
A short description of experiment [8]: FRG1 promoter luciferase signal modulators, primary screen, FRG1 inhibition for FSHD, cell-based, C2C12 myotubes, firefly/Renilla luciferase, luminescence (AID 1084). To be noted: higher = more signal, called active from +8 up or from −8 down.
Experiment [9] in a line: binders of probe aFST on microarray, primary screen, stem cell growth factor project, biochemical, small-molecule microarray, fluorescence 635/667 (AID 1086).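 Note: score merges 667 nm fluorescence with signal-to-noise of each printed compound spot.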 Particulars: higher = more signal.
A short description of experiment [10]: binders of probe aHhip on microarray, primary screen, stem cell growth factor project, biochemical, small-molecule microarray, fluorescence 635/667 (AID 1087).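 Note: score merges spot fluorescence at 667nm with spot signal to noise ratio.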 To be noted: higher = more signal.

SMILES strings stand for the structures. The source made the active and inactive calls.

Chain of Pro-neuregulin-1, membrane-bound isoform (Homo sapiens) (Q02297 whole entry, looked up, the tested form may be a part, canonical isoform): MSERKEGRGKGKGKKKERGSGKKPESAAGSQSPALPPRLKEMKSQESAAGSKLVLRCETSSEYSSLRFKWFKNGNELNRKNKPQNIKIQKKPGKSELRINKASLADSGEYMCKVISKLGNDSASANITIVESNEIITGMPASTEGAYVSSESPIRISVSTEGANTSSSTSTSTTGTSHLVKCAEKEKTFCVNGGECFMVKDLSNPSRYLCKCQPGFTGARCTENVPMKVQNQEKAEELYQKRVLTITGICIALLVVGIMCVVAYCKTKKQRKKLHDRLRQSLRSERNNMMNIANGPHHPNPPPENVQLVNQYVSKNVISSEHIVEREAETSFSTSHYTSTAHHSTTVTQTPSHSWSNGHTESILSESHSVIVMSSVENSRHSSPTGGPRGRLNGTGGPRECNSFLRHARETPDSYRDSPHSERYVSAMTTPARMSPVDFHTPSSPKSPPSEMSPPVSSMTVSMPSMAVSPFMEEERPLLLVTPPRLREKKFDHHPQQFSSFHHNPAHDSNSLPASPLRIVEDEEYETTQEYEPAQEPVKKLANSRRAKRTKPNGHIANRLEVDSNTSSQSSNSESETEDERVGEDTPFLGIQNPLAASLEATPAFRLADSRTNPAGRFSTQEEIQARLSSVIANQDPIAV
Chain of Neurogenic locus notch homolog protein 2 (Homo sapiens) (Q04721 whole entry, looked up, canonical isoform): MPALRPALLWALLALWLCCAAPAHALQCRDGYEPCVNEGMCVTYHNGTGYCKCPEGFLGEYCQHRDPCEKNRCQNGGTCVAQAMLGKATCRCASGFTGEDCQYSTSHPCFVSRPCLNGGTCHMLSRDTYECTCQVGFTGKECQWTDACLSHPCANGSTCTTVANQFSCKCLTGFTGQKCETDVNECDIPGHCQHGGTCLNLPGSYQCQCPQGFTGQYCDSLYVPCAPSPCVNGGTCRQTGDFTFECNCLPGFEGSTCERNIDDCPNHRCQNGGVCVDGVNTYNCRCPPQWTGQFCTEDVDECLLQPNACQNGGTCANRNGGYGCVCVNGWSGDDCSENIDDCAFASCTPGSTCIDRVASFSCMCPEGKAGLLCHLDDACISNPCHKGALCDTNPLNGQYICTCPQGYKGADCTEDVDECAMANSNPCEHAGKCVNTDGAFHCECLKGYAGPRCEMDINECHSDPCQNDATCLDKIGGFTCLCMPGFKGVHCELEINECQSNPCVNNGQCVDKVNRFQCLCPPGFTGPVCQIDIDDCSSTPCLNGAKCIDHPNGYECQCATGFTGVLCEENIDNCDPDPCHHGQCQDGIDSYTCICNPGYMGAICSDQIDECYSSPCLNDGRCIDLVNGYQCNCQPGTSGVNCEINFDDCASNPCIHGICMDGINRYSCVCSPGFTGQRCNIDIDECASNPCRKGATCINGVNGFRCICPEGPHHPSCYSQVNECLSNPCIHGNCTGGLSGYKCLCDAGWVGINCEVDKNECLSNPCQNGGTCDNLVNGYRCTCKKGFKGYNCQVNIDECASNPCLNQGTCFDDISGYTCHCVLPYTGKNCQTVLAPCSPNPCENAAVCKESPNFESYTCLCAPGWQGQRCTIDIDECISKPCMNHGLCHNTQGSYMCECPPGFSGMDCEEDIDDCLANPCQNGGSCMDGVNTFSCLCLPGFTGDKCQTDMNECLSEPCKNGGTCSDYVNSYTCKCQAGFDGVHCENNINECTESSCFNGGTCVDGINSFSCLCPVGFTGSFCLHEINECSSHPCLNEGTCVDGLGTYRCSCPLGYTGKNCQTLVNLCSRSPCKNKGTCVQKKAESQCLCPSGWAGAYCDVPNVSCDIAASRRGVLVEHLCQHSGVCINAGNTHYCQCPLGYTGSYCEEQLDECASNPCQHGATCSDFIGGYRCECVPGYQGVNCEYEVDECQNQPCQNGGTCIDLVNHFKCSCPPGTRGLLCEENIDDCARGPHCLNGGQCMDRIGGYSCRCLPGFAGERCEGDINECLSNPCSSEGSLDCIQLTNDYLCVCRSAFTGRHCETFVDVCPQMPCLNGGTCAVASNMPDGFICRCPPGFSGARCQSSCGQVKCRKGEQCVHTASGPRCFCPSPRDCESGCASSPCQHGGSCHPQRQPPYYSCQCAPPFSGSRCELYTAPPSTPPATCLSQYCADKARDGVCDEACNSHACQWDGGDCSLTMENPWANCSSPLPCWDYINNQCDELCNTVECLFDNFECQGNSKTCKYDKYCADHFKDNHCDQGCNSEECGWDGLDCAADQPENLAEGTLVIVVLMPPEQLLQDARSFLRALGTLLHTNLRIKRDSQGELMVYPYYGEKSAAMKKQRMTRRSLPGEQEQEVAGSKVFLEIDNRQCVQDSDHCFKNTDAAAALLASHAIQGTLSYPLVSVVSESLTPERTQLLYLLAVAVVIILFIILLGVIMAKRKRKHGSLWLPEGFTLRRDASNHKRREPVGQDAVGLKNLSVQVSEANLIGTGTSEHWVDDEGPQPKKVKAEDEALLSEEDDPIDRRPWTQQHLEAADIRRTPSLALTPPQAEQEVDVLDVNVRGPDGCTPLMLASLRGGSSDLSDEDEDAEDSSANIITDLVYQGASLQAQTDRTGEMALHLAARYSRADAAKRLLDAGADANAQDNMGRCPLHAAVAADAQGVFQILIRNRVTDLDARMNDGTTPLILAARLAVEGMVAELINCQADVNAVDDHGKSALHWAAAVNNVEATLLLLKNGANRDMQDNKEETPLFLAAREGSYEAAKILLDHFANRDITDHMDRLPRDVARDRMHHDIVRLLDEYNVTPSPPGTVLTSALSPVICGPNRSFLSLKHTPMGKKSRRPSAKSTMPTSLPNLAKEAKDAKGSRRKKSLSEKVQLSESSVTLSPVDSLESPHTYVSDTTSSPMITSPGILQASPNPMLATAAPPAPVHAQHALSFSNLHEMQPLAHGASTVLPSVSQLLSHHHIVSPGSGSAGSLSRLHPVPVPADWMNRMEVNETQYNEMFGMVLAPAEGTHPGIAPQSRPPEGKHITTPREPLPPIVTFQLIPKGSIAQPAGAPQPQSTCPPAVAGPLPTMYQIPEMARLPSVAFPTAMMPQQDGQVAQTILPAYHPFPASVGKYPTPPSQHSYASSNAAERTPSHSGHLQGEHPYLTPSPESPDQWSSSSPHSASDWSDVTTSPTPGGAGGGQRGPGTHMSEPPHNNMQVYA

Regarding `CC(C)C[C@@H]1NC(=O)[C@H]2C[C@@H](C(=O)NCCCCCCNC(=O)CS)[C@@H](c3ccc(O)cc3)N2C1=O`, the composite z-score in experiment [1] is -0.254; in [2] it was 1.62; in experiment [3], -0.0297; in experiment [4], 0.437; in experiment [5], 0.766; in [6], 1.22. In addition, the composite z-score in [7] was 1.34; in [9], 0.665; in experiment [10], -0.0296. Also, in [8], the z-score was 1.61 (inactive).

Regarding `[N-]=[N+]=NCc1ccccc1C[C@]1(C(=O)N2CCOCC2)N=C(c2ccc(OCCCO)cc2)O[C@H]1c1ccccc1CN=[N+]=[N-]`, the composite z-score in experiment [1] came out at 0.998; in [2], 2.14; in experiment [3], 0.285; in experiment [4], 0.88; in experiment [5], 1.42; in experiment [6], 2.09. The results for the composite z-score in [7], in experiment [9] and in experiment [10] were 1.26, 1.5 and 0.0623, respectively. Further, the z-score in experiment [8] is -2.03 (inactive).

For `COC(=O)[C@@]1(Cc2ccccc2CN=[N+]=[N-])COC(c2ccc(OCCCO)cc2)=N1`, the composite z-score in experiment [1] was 1.28; in experiment [2] it was -1.34; in [3], -0.245; in experiment [4], -0.565; in experiment [5] it was -1.79; in experiment [6], 0.305. The composite z-score in experiment [7] was 0.62; in experiment [9], -0.575; in experiment [10], -0.137. Further, in experiment [8], the z-score is -0.988 (inactive).

For the compound `C=CCC(OC(C)=O)[C@@H]1[C@@H](N(Cc2ccc(-c3cccc(C(F)(F)F)c3)o2)C(=O)Cc2ccc(OC)cc2)c2cc(OCCCO)ccc2N1C(=O)c1ccc2ccccc2n1` (stereo not given in full), the composite z-score is 0.0523 in experiment [1]; -0.0913 in experiment [2]; -0.0922 in experiment [3]; 0.745 in [4]; -0.485 in [5]; -0.249 in experiment [6]. Further, the composite z-score is -0.433 in experiment [7], 0.364 in experiment [9] and -0.16 in experiment [10]. In addition, the z-score in experiment [8] was 0.312 (inactive).

In the case of `C=CC[C@]1(C(=O)N(C)C)COC(c2ccc(OCCCO)cc2)=N1`, the composite z-score was 1.11 in [1]; 2.23 in [2]; 0.23 in experiment [3]; 0.744 in experiment [4]; 0.221 in experiment [5]; 1.83 in [6]. In addition, the composite z-score was 1.42 in experiment [7], 0.459 in experiment [9] and 0.0373 in [10]. Moreover, the z-score in [8] was 0.233 (inactive).

For the compound `C=CCC(OC(C)=O)[C@@H]1[C@@H](N(Cc2ccc(-c3cccc(C(F)(F)F)c3)o2)C(=O)Cc2ccc(F)cc2)c2cc(OCCCO)ccc2N1C(=O)c1ccc2ccccc2c1` (stereo not given in full), the composite z-score was 0.196 in experiment [1]; 0.167 in experiment [2]; -0.133 in [3]; -0.428 in experiment [4]; -0.58 in [5]; -0.28 in [6]. Further, the values for the composite z-score in [7], in [9] and in [10] were -0.0656, 0.487 and -0.0994, respectively. In addition, the z-score in experiment [8] is 0.512 (inactive).

Turning to `CCCCN1CC=CC23O[C@@H]4/C=C\CCC(C)OC(=O)C4[C@H]2C(=O)N(C(C)CO)[C@@H]3C1=O` (stereo not given in full), the composite z-score in experiment [1] is -0.126; in [2], -0.248; in experiment [3], -0.164; in [4], -0.0863; in experiment [5] it was -0.831; in [6] it was -1. Moreover, the composite z-score was 0.331 in experiment [7], -0.536 in experiment [9] and 0.0373 in [10]. Besides, the z-score in experiment [8] is -0.3 (inactive).

In the case of `COCCCNC(=O)[C@@H]1c2ccccc2C(=O)N(Cc2cc(C(F)(F)F)cc(C(F)(F)F)c2)[C@H]1c1ccc(CO)cc1`, the composite z-score is -0.468 in experiment [1]; 0.668 in [2]; -0.182 in [3]; -0.568 in experiment [4]; -0.0254 in experiment [5]; 0.686 in experiment [6]. Also, the results for the composite z-score in experiment [7], in experiment [9] and in [10] were 0.887, 1.49 and -0.34, respectively. For the same compound, in [8], the z-score is 0.309 (inactive).

`C=CCC(OC(C)=O)[C@@H]1[C@@H](N(Cc2ccc(-c3ccccc3)cc2)C(=O)c2ccc(C)cc2)c2cc(OCCCO)ccc2N1C(=O)c1ccc2ccccc2c1` (stereo not given in full): the composite z-score is -0.233 in experiment [1]; 0.0822 in experiment [2]; -0.116 in experiment [3]; -0.148 in [4]; -0.168 in experiment [5]; -0.138 in experiment [6]. Further, the composite z-score is -0.405 in experiment [7], 0.482 in experiment [9] and -0.0427 in experiment [10]. Moreover, the z-score in [8] was -2.01 (inactive).

As for `CCCC=C(CCC)[C@@H](NS(=O)(=O)c1ccc(Cl)cc1)c1ccccc1`, the composite z-score in [1] was 0.329; in [2], -0.558; in experiment [3] it was 0.106; in [4], -0.243; in experiment [5] it was 0.191; in experiment [6], -0.223. For the same compound, the composite z-score in experiment [7] was -0.358; in experiment [9], -0.0037; in experiment [10], 0.0251. Further, in experiment [8], the z-score is 0.909 (inactive).

Consider `C=CC[C@@]1(C(=O)N(C)C)N=C(c2ccc(OCCCO)cc2)O[C@@H]1c1ccccc1`, for which the composite z-score in experiment [1] worked out at 0.733; in [2] it was 1.13; in experiment [3], 0.0917; in experiment [4], 0.794; in [5], 0.515; in [6] it was 2.08. In addition, the composite z-score in experiment [7] worked out at 1.38; in experiment [9], 0.598; in experiment [10] it was 0.109. Further, the z-score in experiment [8] was -0.004 (inactive).

Regarding `CC(C)c1ccc(NN2C(C(O)C(C)C)C=CC3C(=O)N(c4ccccc4)C(=O)C32)cc1` (stereo not given), the composite z-score in experiment [1] worked out at 0.733; in [2] it was 0.237; in [3] it was 0.225; in [4], 0.707; in experiment [5], 1.55; in [6] it was 1.92. In addition, the figures for the composite z-score in experiment [7], in experiment [9] and in [10] were 1.31, 1.3 and -0.208, respectively. Moreover, the z-score in experiment [8] was -0.0025 (inactive).

For the compound `COc1ccc([Si](C)(C)[C@H]2[C@H](CCn3cc([C@H](O)c4ccccc4)nn3)O[C@@]3(C(=O)N(C)c4c(Br)cc(C)cc43)[C@@H]2C)cc1`, the composite z-score in experiment [1] was -0.0258; in experiment [2], 0.48; in experiment [3] it was -0.113; in experiment [4], -0.327; in [5], -0.442; in experiment [6] it was 0.218. Also, the figures for the composite z-score in experiment [7], in experiment [9] and in experiment [10] were 0.881, -0.438 and -0.0994, respectively. Also, the z-score in [8] was -0.905 (inactive).

`CC(C)N1CC=CC23O[C@@H]4C=CCCOC(=O)C4[C@H]2C(=O)N(CCCCCO)[C@@H]3C1=O` (stereo not given in full): the composite z-score was -0.0451 in [1]; -1.06 in experiment [2]; -0.103 in experiment [3]; 0.279 in experiment [4]; -0.905 in experiment [5]; 1.93 in experiment [6]. The composite z-score is 1.21 in experiment [7], -0.352 in experiment [9] and -0.353 in [10]. Further, the z-score in experiment [8] was -0.928 (inactive).

Regarding `COC(=O)[C@@]1(CCS(=O)(=O)c2ccccc2)N=C(c2ccc(OCCCO)cc2)O[C@H]1c1ccccc1N=[N+]=[N-]`, the composite z-score in experiment [1] is -0.0367; in experiment [2], 0.35; in experiment [3], -0.051; in [4], 0.207; in [5], 1.05; in experiment [6], 0.573. For the same compound, the composite z-score in experiment [7] was 1.21; in experiment [9], 0.252; in [10], -0.0346. Also, the z-score in [8] was -2.34 (inactive).

As to `[N-]=[N+]=NCc1ccccc1[C@H]1OC(c2ccc(OCCCO)cc2)=N[C@@]1(Cc1ccccc1)C(=O)N1CCOCC1`, the composite z-score is -0.212 in [1]; 0.768 in experiment [2]; 0.0232 in experiment [3]; 1.15 in [4]; 1.71 in [5]; 1.39 in [6]. The values for the composite z-score in [7], in experiment [9] and in experiment [10] were 1.21, 1.8 and -0.166, respectively. The z-score in experiment [8] was -0.868 (inactive).

Turning to `O=C1c2ccccc2[C@](Cc2ccccc2I)(C(=O)O)[C@H](c2ccc(CO)cc2)N1Cc1ccccc1`, the composite z-score was 0.877 in experiment [1]; 0.996 in experiment [2]; -0.101 in [3]; 0.0611 in experiment [4]; 0.19 in experiment [5]; 1.51 in experiment [6]. Further, the composite z-score in [7] is 1.23; in [9], -0.0119; in [10], -0.226. Further, the z-score in experiment [8] is -1.1 (inactive).

The values are drawn from PubChem BioAssay.
